Laboratory results published in PubChem BioAssay.
Calls of active or inactive are those of the source.

Assays:
Albumin (Bos taurus) = Albumin (Bos taurus) (UniProt P02769); test: compounds binding labelled BSA control protein – biochemical, small-molecule microarray, Alexa647 label, 635/667 nm fluorescence, artefact control for SMM control protein annotation, profiling panel (AID 1118); conditions: BSA-A647 binding, fluorescence 635 nm, higher = more signal;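 note: score merges 667 nm emission intensity and signal-to-noise per printed compound spot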
Chain of Albumin (Bos taurus) (P02769 whole entry, looked up): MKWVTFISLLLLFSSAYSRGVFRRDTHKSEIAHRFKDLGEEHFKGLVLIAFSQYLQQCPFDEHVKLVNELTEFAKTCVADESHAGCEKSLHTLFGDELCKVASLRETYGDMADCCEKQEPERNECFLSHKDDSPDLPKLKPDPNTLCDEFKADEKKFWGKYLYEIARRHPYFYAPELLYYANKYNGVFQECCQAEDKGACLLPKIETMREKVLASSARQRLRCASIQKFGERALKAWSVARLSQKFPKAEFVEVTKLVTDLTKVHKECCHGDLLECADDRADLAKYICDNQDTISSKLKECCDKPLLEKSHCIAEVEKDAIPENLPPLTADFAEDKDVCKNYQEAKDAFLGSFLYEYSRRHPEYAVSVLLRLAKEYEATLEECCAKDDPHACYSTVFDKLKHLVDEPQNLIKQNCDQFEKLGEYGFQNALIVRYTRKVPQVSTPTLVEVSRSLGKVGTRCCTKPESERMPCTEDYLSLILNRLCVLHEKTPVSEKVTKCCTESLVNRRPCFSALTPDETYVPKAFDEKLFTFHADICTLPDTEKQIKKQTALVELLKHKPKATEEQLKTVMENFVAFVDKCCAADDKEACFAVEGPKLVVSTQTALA

[1] = probe aXIP binding to arrayed compounds – biochemical, NeuroSMM set, 635/667 nm fluorescence, primary screen (AID 1119); conditions: small-molecule microarray, higher = more signal, called active from +8 up or from −8 down;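 note: probe is the protein aXip251-270 applied at 1 µg/mL to compound-printed slides; binding of probe to printed compounds measured as 667 nm fluorescence plus signal to noise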
[2] = probe aNOTCH3 binding on compound microarray – biochemical, small-molecule microarray, 635/667 nm fluorescence, primary screen (AID 1120); conditions: higher = more signal;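 note: probe is a biotin-tagged antibody raised against NOTCH3 rather than NOTCH3 protein; score merges spot fluorescence near 667 nm with spot signal to noise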
[3] = probe aNOTCH2 binding on compound microarray – biochemical, small-molecule microarray, 635/667 nm fluorescence, primary screen (AID 1121); conditions: higher = more signal;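 note: score merges feature fluorescence read at 667 nm with its signal to noise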
[4] = molecular target: Carbonic anhydrase 2 (Homo sapiens) (UniProt P00918); test: compounds binding carbonic anhydrase 2 – biochemical, small-molecule microarray, Alexa647-labelled CAII, profiling panel (AID 1122); conditions: CAII-A647 binding fluorescence, higher = more signal
[5] = COS7 lysate on small-molecule microarray, probe aHis, 635 nm (AID 1123); conditions: COS7 cell lysate, fluorescence, higher = more signal;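 note: z-score combines 667nm fluorescence intensity with signal-to-noise per printed compound spot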
[6] = probe aLAP1 signal on lysate-treated microarray – cell lysate, small-molecule microarray, COS7 lysate, primary screen (AID 1124); conditions: probe aLAP1, fluorescence, higher = more signal;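 note: lysate comes from COS7 cells expressing LAP1 and is applied at 0.3 µg/mL; score merges spot fluorescence near 667 nm with signal-to-noise over triplicate slides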
Sam68 (KHDRBS1) = test: compounds binding KHDRBS1 protein – biochemical, small-molecule microarray, 635 nm fluorescence, primary screen (AID 1125); conditions: higher = more signal;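 note: score merges 667 nm channel intensity with signal to noise over triplicate slides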
[7] = system: Chordin-like protein 2 (CHRDL2); test: compounds binding chordin-like 2 – biochemical, small-molecule microarray, 635 nm fluorescence, primary screen (AID 1126); conditions: fluorescence 635 nm, higher = more signal;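 note: printed compound slides probed with Chrdl2 protein at 4 µg/mL for 1 h at 4 C; score merges 667 nm emission intensity with signal to noise over three replicate slides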
[8] = molecular target: Concanavalin-A (Canavalia ensiformis) (UniProt P02866); test: compounds binding concanavalin A lectin – biochemical, small-molecule microarray, Alexa647 label, 635 nm, artefact control for SMM control protein annotation, primary screen (AID 1127); conditions: ConA-A647 binding fluorescence, higher = more signal;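 note: z combines 667 nm emission intensity with signal-to-noise across three replicate slides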
Chain of Concanavalin-A (Canavalia ensiformis) (P02866 whole entry, looked up): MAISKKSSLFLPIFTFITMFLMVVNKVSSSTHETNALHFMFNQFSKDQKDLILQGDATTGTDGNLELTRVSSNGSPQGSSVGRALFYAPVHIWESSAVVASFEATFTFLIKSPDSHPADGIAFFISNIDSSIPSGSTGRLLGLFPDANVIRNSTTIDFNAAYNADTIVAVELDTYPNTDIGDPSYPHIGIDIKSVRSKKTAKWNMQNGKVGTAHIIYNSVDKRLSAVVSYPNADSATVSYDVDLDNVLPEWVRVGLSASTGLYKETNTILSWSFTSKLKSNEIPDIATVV

Row | Compound | composite z-score (Albumin (Bos taurus)) | composite Z-score [1] | composite z-score [2] | composite z-score [3] | composite z-score [4] | composite z-score [5] | composite z-score [6] | composite z-score (Sam68 (KHDRBS1)) | composite z-score [7] | composite z-score [8]
1 | COCCOC(=O)N1C(=O)[C@@]2(c3cc(C#Cc4ccc(OC)cc4)ccc31)[C@H](c1ccc(OCCO)cc1)N1[C@H](c3ccccc3)[C@H](c3ccccc3)OC(=O)[C@H]1[C@@H]2C(N)=O | 0.641 | 0.498 (inactive) | 0.132 | -0.0404 | 0.573 | 0.441 | 0.617 | 1.35 | 0.488 | 1.16
2 | COc1ccc([Si](C)(C)[C@@H]2[C@@H](CC(=O)N3Cc4ccccc4C[C@H]3CO)O[C@]3(C(=O)N(Cc4cccc(N5CCCCC5=O)c4)c4ccccc43)[C@H]2C)cc1 | -0.565 | 0.436 (inactive) | 0.0425 | -0.133 | -0.0599 | 0.977 | 0.426 | 1.29 | 1.28 | 1.13
3 | C=CCNC(=O)[C@@H]1[C@H]2C(=O)O[C@H](c3ccccc3)[C@H](c3ccccc3)N2[C@H](c2ccc(O)cc2)[C@@]12C(=O)Nc1ccc(C#CCCO)cc12 | 0.803 | -0.588 (inactive) | -0.186 | -0.149 | 0.761 | 1.55 | 0.71 | 0.277 | -1.31 | 0.0196
4 | Cc1ccc(-c2cccc(=O)o2)cc1 | -0.682 | -1.14 (inactive) | -0.15 | -0.108 | -0.501 | 0.0688 | 0.258 | -1.39 | 0.183 | -0.413
5 | CN1C(=O)C2C=CC(C(O)c3cccc4ccccc34)N(NC(=O)OC(C)(C)C)C2C1=O (stereo not given) | 1 | 0.58 (inactive) | 0.479 | 0.385 | 0.752 | 2.95 | 1.57 | 1.3 | -0.705 | 1.17
6 | CN(C)C(=O)[C@@]1(Cc2ccccc2N=[N+]=[N-])N=C(c2ccc(OCCCO)cc2)O[C@H]1c1ccccc1N=[N+]=[N-] | 0.89 | 0.167 (inactive) | 0.277 | 0.083 | 0.565 | 1.65 | 0.372 | 1.33 | 0.325 | 0.819
7 | CC(C)c1ccc(NN2C(C(O)c3ccccn3)C=CC3C(=O)N(c4ccccc4)C(=O)C32)cc1 (stereo not given) | 0.835 | -0.232 (inactive) | 0.447 | 0.142 | 0.808 | 2.92 | 0.881 | 1.32 | -0.159 | 1.1
8 | C=CCC(OC(C)=O)[C@@H]1[C@@H](N(Cc2cc3ccccc3o2)C(=O)Cc2ccc(OC)cc2)c2cc(OCCCO)ccc2N1C(=O)c1ccc(-c2ccccc2)cc1 (stereo not given in full) | 0.0023 | -0.287 (inactive) | 0.111 | 0.0098 | -0.137 | -0.338 | -0.0843 | -0.494 | 0.224 | -1.15
9 | NC(=O)NCC#Cc1ccc2c(c1)[C@]1(C(=O)N2)[C@H](c2ccc(OCCO)cc2)N2[C@H](c3ccccc3)[C@H](c3ccccc3)OC(=O)[C@H]2[C@@H]1C(=O)N1CCN(c2ncccn2)CC1 | -0.17 | -0.991 (inactive) | 0.108 | 0.0101 | 0.257 | 0.815 | 0.332 | 0.776 | 0.903 | 0.698
10 | CCOC(=O)C[C@H]1[C@H](OC(=O)Cc2ccc3c(c2)OCO3)[C@@H](NC(=O)c2ccccc2)c2cc(OCCCO)ccc2N1C(=O)c1ccc2ccccc2n1 | 0.645 | 0.375 (inactive) | -0.226 | -0.147 | 0.08 | 0.526 | -0.145 | 0.679 | 0.127 | 1.1
11 | COc1ccc([Si](C)(C)[C@@H]2[C@@H](CCO)O[C@]3(C(=O)N(Cc4ccc(N5C(=O)c6ccccc6Oc6ccccc65)cc4)c4ccccc43)[C@H]2C)cc1 | 0.0104 | 0.441 (inactive) | -0.0984 | -0.106 | -0.104 | 0.232 | -0.398 | -0.345 | -0.968 | 0.187
12 | Cc1ccc(S[C@]2(C(=O)NCCN3CCOCC3)CC(=O)N(C3Cc4ccccc4C3)[C@@H]2c2ccc(CO)cc2)cc1 | 0.0022 | 0.39 (inactive) | -0.159 | -0.0745 | 0.66 | 2.08 | 0.0297 | 0.151 | -0.373 | 0.152
13 | COc1ccccc1CN1C(=O)c2ccccc2[C@@]2(Cc3ccccc3N(C3CC3)C2=O)[C@@H]1c1ccc(CO)cc1 | 0.0999 | 0.794 (inactive) | -0.15 | -0.112 | 0.669 | 0.165 | -0.978 | -0.557 | -0.39 | 0.107
14 | COCCOC(=O)N1C(=O)[C@@]2(c3ccccc31)[C@H](c1ccccc1OCCO)N1[C@H](c3ccccc3)[C@H](c3ccccc3)OC(=O)[C@H]1[C@@H]2C(=O)N1CCc2cc(OC)c(OC)cc2C1 | -0.274 | 0.511 (inactive) | 0.0833 | -0.0176 | 0.335 | 0.51 | 0.0553 | 1.27 | 0.475 | 1.18
15 | COC(=O)[C@@]1(Cc2ccccc2)[C@H]2c3cc(C(=O)N4CCCC4)n(Cc4ccc(OC(F)(F)F)cc4)c3C[C@H]2CN1C(=O)c1ccccc1 | 0.963 | -0.56 (inactive) | 0.772 | 0.509 | 0.461 | 2.44 | 0.498 | 1.31 | -0.488 | 1.16
16 | NC(=O)NCC#Cc1ccc2c(c1)[C@]1(C(=O)N2)[C@H](c2ccc(OCCO)cc2)N2[C@H](c3ccccc3)[C@H](c3ccccc3)OC(=O)[C@H]2[C@@H]1C(=O)N1CCCCCCC1 | 0.435 | 5.46 (inactive) | 2.08 | 1.13 | 0.894 | 2.81 | 0.669 | 1.23 | 1.13 | 1.14
17 | O=C(O)[C@@]1(Cc2ccccc2)COC(c2ccc(OCCCO)cc2)=N1 | -0.584 | 0.133 (inactive) | -0.197 | -0.135 | 0.844 | 0.502 | -0.131 | -0.21 | -0.675 | -0.115
18 | C=CCC(OC(C)=O)[C@@H]1[C@@H](N(Cc2ccc(-c3ccccc3)cc2)C(=O)Cc2ccc(OC)cc2)c2cc(OCCCO)ccc2N1C(=O)c1ccc(-c2ccccc2)cc1 (stereo not given in full) | -0.146 | -0.427 (inactive) | 0.268 | 0.0224 | 0.204 | -0.0315 | 0.394 | -0.323 | 0.268 | -0.781
19 | COCCOC(=O)N1C(=O)[C@@]2(c3cc(C#Cc4ccc(OC)cc4)ccc31)[C@H](C(=O)N1CCc3cc(OC)c(OC)cc3C1)[C@H]1C(=O)O[C@H](c3ccccc3)[C@H](c3ccccc3)N1[C@@H]2c1ccc(OCCO)cc1 | -0.121 | -0.527 (inactive) | 0.0271 | -0.149 | 0.22 | -0.0346 | 0.0459 | 1.23 | 0.598 | 1.09
20 | C#CCOC(=O)N[C@H](C=CCCCC)c1ccccc1 | 1.02 | 0.33 (inactive) | 0.0077 | 0.0964 | 0.88 | 3.67 | 0.711 | 0.199 | -0.0017 | 0.0429
21 | CN(C)CCCC[C@@H]1NC(=O)[C@H]2C[C@@H](C(=O)NCCCCCCNC(=O)CS)[C@@H](c3ccc(O)cc3)N2C1=O | 0.468 | -0.131 (inactive) | -0.159 | -0.14 | 0.802 | 2.66 | 0.957 | 0.457 | -0.0412 | -0.263
